Here are results for six compounds from PubChem BioAssay.

Experiment [1] can be described thus: JHH-DIPG-1 glioma cell viability, MIPE5.0 library, CellTiter-Glo luminescence, qHTS (AID 1347067; cut-off not given, nearly all actives have AC50 up to about 26 µM;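 note: cells exposed to compound for 48 hours before readout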). Particulars: JHH-DIPG-1 glioma viability, CellTiter-Glo ATP luminescence.
Experiment [2] can be described thus: growth inhibition of DIPG cells – cell-based, MIPE5.0 library, qHTS (AID 1347068; cut-off not given, nearly all actives have IC50 up to about 30 µM). Particulars: SU-DIPG-XXV viability.
The nature of experiment [3]: viability loss with induced miR-34 in A549 – imaging, A549 dox-inducible miR-34, nuclei and caspase counts, primary screen (AID 1347080;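 active = compounds whose cell count with miR-34 switched on is under 0.7 times the count with it off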). To be noted: A549 miR-34 inducible, Hoechst nuclei count, 48 h.
Experiment [4] in a line: MELAS cybrid and Rieske KO viability enhancers – cell-based, MELAS cybrids, Rieske KO mouse fibroblasts, CellTiter-Glo, primary screen (AID 1508586;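 active = mean z-score across replicates of 1.96 or higher in either the MELAS or the Rieske mutant cell line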;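 note: z relative to plate mean and SD of compound and empty wells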). Particulars: low glucose.
The nature of experiment [5]: viability loss in pontine glioma line – cell-based, SU-DIPG-IV, MIPE4.0, CellTiter-Glo, qHTS, dose response (AID 1347063; cut-off not given, nearly all actives have AC50 up to about 30 µM;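 note: compound exposure lasted 48 hours before the viability readout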). To be noted: CellTiter-Glo ATP luminescence.
Experiment [6] can be described thus: viability loss in pontine glioma line – cell-based, SU-DIPG-XIII, MIPE5.0, CellTiter-Glo, qHTS, dose response (AID 1347064; cut-off not given, nearly all actives have AC50 up to about 23 µM). To be noted: CellTiter-Glo ATP luminescence.
Experiment [7] is described as follows: P. berghei load reduction in hepatocytes – cell-based, HepG2, luciferase luminescence, HepG2 viability, primary screen (AID 624349; in the data active = parasite load remaining mostly below about 12%, no sharp cut-off; inactive = mostly above about 10%;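 note: 100% = mean of DMSO negative control wells on the same plate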). To be noted: P. berghei liver stage in HepG2, luciferase luminescence, concentration not given here; parasite load remaining: stronger effect = lower value; viability: measured here: HepG2 viability without parasites.
Experiment [8] can be described thus: viability loss in pontine glioma line – cell-based, SU-DIPG-XXV, MIPE5.0, CellTiter-Glo, qHTS, dose response (AID 1347065; cut-off not given, nearly all actives have AC50 up to about 26 µM;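 note: cells exposed to compound for 48 hours before ATP readout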). To be noted: CellTiter-Glo ATP luminescence.
Experiment [9] is described as follows: growth inhibition of DIPG cells – cell-based, MIPE4.0 library, CellTiter-Glo luminescence, qHTS (AID 1347066; cut-off not given, nearly all actives have AC50 up to about 30 µM;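 note: cells exposed to compound for 48 hours before readout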). To be noted: SU-DIPG-VI viability, CellTiter-Glo ATP luminescence.
Experiment [10] is described as follows: compounds altering HSF1 focus formation in cells – imaging, Selleck Cancer Library (AID 1347162; in the data active = plate-normalised HSF1 focus index below about 0.46). To be noted: human cells, HSF1 nuclear foci imaging, at 10 µM; SSMD: measured here: HSF1 foci SSMD mean; cell count: measured here: cell number; plate-normalised HSF1 focus index: stronger effect = lower value.
Experiment [11] can be described thus: drug combination growth inhibition, ovarian cancer – cell-based, oncology-focused library, rucaparib conditional, profiling panel (AID 1508598). To be noted: patient-derived ovarian cancer cells, CellTiter-Glo viability, 144 h, stronger effect = lower value.
Where [12] appears, read: stronger effect = lower value, cell number ratio, induced over uninduced.
Setting [13] is: measured here: relative caspase fold change +Dox/-Dox.
[14] abbreviates: measured here: total cells with miR-34 induction, stronger effect = lower value.
[15] abbreviates: measured here: total cells without miR-34 induction.
The mark [16] stands for this setting: MELAS cybrid survival, CellTiter-Glo 48 h, stronger effect = higher value.
[17] abbreviates: Rieske KO mouse fibroblast survival, CellTiter-Glo 72 h.

Results filed as inconclusive are left out. Calls of active or inactive are those of the source.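 Rule for the calls, unless noted: active = normalized viability below 100% at a tested concentration; inactive = the rest.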

Take `Cc1sc2c(c1C)C(c1ccc(Cl)cc1)=NC(CC(N)=O)c1nnc(C)n1-2` (stereo unspecified): the compound was classed as inactive in [1] and in [2]. Also, the fold change was 0.978 (inactive) in [3] (setting [12]) and 0.427 in experiment [3] (setting [13]). For the same compound, the results for the cell count in [3] (setting [14]) and in experiment [3] (setting [15]) were 5420 and 5540, respectively. Also, the z-score was 0.425 (inactive) in [4] (setting [16]) and -3.88 in experiment [4] (setting [17]).

For `CN=C(NS(=O)(=O)c1ccc(Cl)cc1)N1C[C@H](c2ccccc2)C(c2ccc(Cl)cc2)=N1`, the fold change in [3] (setting [12]) was 0.982 (inactive); in [3] (setting [13]), 1.16. For the same compound, the cell count in experiment [3] (setting [14]) is 5510; in experiment [3] (setting [15]), 5610.

As for `CCCCCCCCCC(=O)OC[C@H](COP(=O)([O-])OCC[N+](C)(C)C)OC(=O)CCCCCCCCC`, the fold change in experiment [3] (setting [12]) is 0.907 (inactive); in [3] (setting [13]), 0.797. Further, the figures for the cell count in experiment [3] (setting [14]) and in experiment [3] (setting [15]) were 5320 and 5860, respectively.

Turning to `Cc1c(C(=O)Nc2cccc(C(F)(F)F)c2)cc(-c2ccccc2)n1CCCN1CCOCC1`, the AC50 in [5] is 18.7 µM (active). In addition, in experiment [6], the compound was classed as inactive.

Consider `O=c1[nH]c2ccccc2n1C1CCN(Cc2ccc(-c3[nH]c4cc5ncnc5cc4nc3-c3ccccc3)cc2)CC1`, for which the parasite load remaining in experiment [7] was 45.5% (inactive). Further, in [7], the viability came to 115%. Moreover, the half-maximal activity concentration (AC50) is 16.6 µM (active) in experiment [5], 23.5 µM (active) in experiment [8] and 14.8 µM (active) in [9].

Consider `Cn1cc(C2=C(c3cn(C4CCN(Cc5ccccn5)CC4)c4ccccc34)C(=O)NC2=O)c2ccccc21`, for which the compound was called inactive in experiment [9] and in experiment [2]. Further, the fold change in experiment [3] (setting [12]) was 0.96 (inactive); in experiment [3] (setting [13]), 1.18. Besides, the cell count in experiment [3] (setting [14]) was 6030; in experiment [3] (setting [15]), 6280; in [10] it was 6710. Besides, the SSMD in experiment [10] was 0.559. In experiment [10], the plate-normalised HSF1 focus index was 1.03 (inactive). Further, the z-score in experiment [4] (setting [16]) was -0.204 (inactive); in experiment [4] (setting [17]), -2.05. For the same compound, the viability was 118% (inactive) in [11] (at 0.000305 µM, OCI-C5x cells, with rucaparib 10 µM, 100% = cells with rucaparib alone); 151% (inactive) in experiment [11] (at 0.000305 µM, OCI-C5x cells, without rucaparib); 108% (inactive) in experiment [11] (at 0.000305 µM, OCI-P5x cells, with rucaparib 20 µM, 100% = cells with rucaparib alone); 115% (inactive) in [11] (at 0.000305 µM, OCI-P5x cells, without rucaparib); 136% (inactive) in [11] (at 0.00122 µM, OCI-C5x cells, with rucaparib 10 µM, 100% = cells with rucaparib alone); 148% (inactive) in experiment [11] (at 0.00122 µM, OCI-C5x cells, without rucaparib). The viability in [11] (at 0.00122 µM, OCI-P5x cells, with rucaparib 20 µM, 100% = cells with rucaparib alone) was 113% (inactive); in experiment [11] (at 0.00122 µM, OCI-P5x cells, without rucaparib) it was 105% (inactive); in [11] (at 0.00488 µM, OCI-C5x cells, with rucaparib 10 µM, 100% = cells with rucaparib alone) it was 127% (inactive); in experiment [11] (at 0.00488 µM, OCI-C5x cells, without rucaparib) it was 136% (inactive); in experiment [11] (at 0.00488 µM, OCI-P5x cells, with rucaparib 20 µM, 100% = cells with rucaparib alone), 109% (inactive); in experiment [11] (at 0.00488 µM, OCI-P5x cells, without rucaparib), 105% (inactive). The viability in experiment [11] (at 0.0195 µM, OCI-C5x cells, with rucaparib 10 µM, 100% = cells with rucaparib alone) is 138% (inactive); in experiment [11] (at 0.0195 µM, OCI-C5x cells, without rucaparib), 144% (inactive); in experiment [11] (at 0.0195 µM, OCI-P5x cells, with rucaparib 20 µM, 100% = cells with rucaparib alone), 106% (inactive); in [11] (at 0.0195 µM, OCI-P5x cells, without rucaparib) it was 98.4% (active); in experiment [11] (at 0.0781 µM, OCI-C5x cells, with rucaparib 10 µM, 100% = cells with rucaparib alone), 127% (inactive); in experiment [11] (at 0.0781 µM, OCI-C5x cells, without rucaparib) it was 149% (inactive). Besides, the viability in experiment [11] (at 0.0781 µM, OCI-P5x cells, with rucaparib 20 µM, 100% = cells with rucaparib alone) was 119% (inactive); in [11] (at 0.0781 µM, OCI-P5x cells, without rucaparib) it was 105% (inactive); in [11] (at 0.313 µM, OCI-C5x cells, with rucaparib 10 µM, 100% = cells with rucaparib alone), 136% (inactive); in experiment [11] (at 0.313 µM, OCI-C5x cells, without rucaparib), 146% (inactive); in experiment [11] (at 0.313 µM, OCI-P5x cells, with rucaparib 20 µM, 100% = cells with rucaparib alone) it was 111% (inactive); in [11] (at 0.313 µM, OCI-P5x cells, without rucaparib), 93.7% (active). Moreover, the viability in experiment [11] (at 1.25 µM, OCI-C5x cells, with rucaparib 10 µM, 100% = cells with rucaparib alone) was 149% (inactive); in [11] (at 1.25 µM, OCI-C5x cells, without rucaparib), 156% (inactive); in [11] (at 1.25 µM, OCI-P5x cells, with rucaparib 20 µM, 100% = cells with rucaparib alone), 113% (inactive); in experiment [11] (at 1.25 µM, OCI-P5x cells, without rucaparib) it was 92.6% (active); in experiment [11] (at 5 µM, OCI-C5x cells, with rucaparib 10 µM, 100% = cells with rucaparib alone), 159% (inactive); in [11] (at 5 µM, OCI-C5x cells, without rucaparib), 140% (inactive). For the same compound, the viability in experiment [11] (at 5 µM, OCI-P5x cells, with rucaparib 20 µM, 100% = cells with rucaparib alone) is 102% (inactive); in experiment [11] (at 5 µM, OCI-P5x cells, without rucaparib) it was 99.4% (active).
